Measurements from PubChem BioAssay AID1259416 (Broad Institute, 2018).
Among all 69,000 compounds or so, about 2,600 (3.8%) were called active. Many of the other results were omitted from the sample, so actives are more common in it than they were. Unmarked numbers belong to inactive results. Rule as the data show it: active = activity change below about -70% (passing the limit was not always enough); inconclusive = no clear call, values can overlap the other calls.

Test: T. gondii growth inhibition with IFN-gamma, primary screen, cell-based (AID 1259416);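 also: host cells are HeLa cells infected with Toxoplasma gondii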
Conditions: Toxoplasma gondii growth in IFN-gamma-treated host cells; active compounds read low; concentration not given here
With `O=C1CCc2cc(S(=O)(=O)Nc3cccc(Cl)c3)cc3c2N1CC3` the activity change, negative = inhibition was -27.2%. Work on `Cc1cc(-c2ccccc2CN2CCOCC2)ccc1NC(=O)c1cccnc1` yielded an activity change, negative = inhibition of -6.76%. `Cc1ccc(N2CC3(CCN(C(=O)COc4ccccc4)C3)CC2=O)cc1` (centres undefined) showed an activity change, negative = inhibition of -15.8%. In the case of `Cn1nc(CC(=O)Nc2cccc(Cl)c2)c2ccccc2c1=O`, the activity change, negative = inhibition is reported as -79% (active). Molecule `C=CCn1cc(-c2c(-c3ccccc3)ncn2CCc2ccccn2)cn1` has an activity change, negative = inhibition of -1.4%. For `CC(C)NS(=O)(=O)c1ccc(OCC(=O)N2CCCCCC2)cc1`, the activity change, negative = inhibition was 1.18%. In the case of `COc1ccc(Br)cc1-c1nc(Cn2nnc(C(=O)Nc3cc(F)ccc3C)c2C)c(C)o1`, the activity change, negative = inhibition is reported as 423%. `CCn1nc(C)c(NC(=O)CN2CCC(Oc3ncccn3)CC2)c1C` gave an activity change, negative = inhibition of -9.88%. Molecule `O=C(CCCn1cnnn1)N1CCc2onc(-c3cccc(F)c3)c2C1` has an activity change, negative = inhibition of -6.14%. In the case of `CCOC(=O)c1nc(N2CCN(Cc3ccc4c(c3)OCO4)CC2)c2ccccc2n1`, the activity change, negative = inhibition is reported as 42.4%. `COc1ncc(-c2cccc(C(C)N3CCCC3)c2)c(OC)n1` (centres undefined) showed an activity change, negative = inhibition of -10.7%. `O=S(=O)(CCSCc1ccc(Cl)cc1)CCSCc1ccc(Cl)cc1` gave an activity change, negative = inhibition of -10%. `COCCC(=O)c1cc2c(s1)CCN2c1ccc(C)nn1` gave an activity change, negative = inhibition of 59.6%. With `Cc1ccc(Cl)cc1NC(=O)c1nnn(Cc2nc(-c3cccc(Cl)c3)oc2C)c1C` the activity change, negative = inhibition was 55.8%. In the case of `N#Cc1ccc(-c2ccc([C@@H]3[C@H]4CNC[C@@H]3N4Cc3ccc4c(c3)OCO4)cc2)cc1`, the activity change, negative = inhibition is reported as -70.6% (active). `CCCN(CCC)C(=O)NCCCCCCNC(=O)N(CCC)CCC` gave an activity change, negative = inhibition of -0.334%. `COCC1CCN(c2nc(C(C)(C)C)nc3c2cnn3C)C1` (centres undefined) showed an activity change, negative = inhibition of -12.1%. For `Cc1ccc(-c2ccccc2[C@H]2[C@@H](C#N)N(c3ncc(-c4ccccc4)s3)[C@@H]2CO)cc1`, the activity change, negative = inhibition was -77.5% (active). With `O=C1NCCc2[nH]c(-c3ccncc3)cc21` the activity change, negative = inhibition was -85.6% (active). Molecule `CN(C)S(=O)(=O)c1ccc2c(c1)cc(C(=O)NCc1cccc(F)c1)n2Cc1ccncc1` has an activity change, negative = inhibition of 104%. In the case of `Cc1cc(CN(C)C(=O)c2coc(COc3ccc4sc(C)nc4c3)n2)on1`, the activity change, negative = inhibition is reported as 12.7%. With `Cc1ccc(NC(=O)NCC(c2cccnc2)c2c[nH]c3ccccc23)cc1F` (centres undefined) the activity change, negative = inhibition was 41.3%. `CC(C)N1CCN(C(=O)c2csc(-c3ccc(N4CCCC4)nc3)n2)CC1` showed an activity change, negative = inhibition of -27.3%. Work on `Cc1nn(-c2ccccc2)c(C)c1CCC(=O)Nc1nc(C(C)C)cs1` yielded an activity change, negative = inhibition of -0.863%. For `COCCCNC(=O)c1nc(Nc2ccc(F)cc2)c2ccccc2n1`, the activity change, negative = inhibition was -29%. Work on `O=C(NCCc1c[nH]c2ccccc12)c1cc(=O)nc2sc(N3CCCC3)nn12` yielded an activity change, negative = inhibition of 5.09%. In the case of `CNS(=O)(=O)c1ccc([C@@H]2C[C@H](NC(C)=O)C[C@H](CC(C)C)O2)cc1`, the activity change, negative = inhibition is reported as -22.6%. For `Cc1nn(Cc2nc(-c3ccc(NC(=O)C4CCCO4)cc3)oc2C)c(C)c1C` (centres undefined), the activity change, negative = inhibition was 33.9%. With `CNc1cc(-c2cc(C(C)C)nc(C(F)(F)F)n2)c2cc[nH]c2n1` the activity change, negative = inhibition was -83.6% (active). `COc1cc2c(cc1CNCC(=O)Nc1ccc(C)cc1C)OCCO2` showed an activity change, negative = inhibition of -7.55%. For `Cc1cccc(CNC(=O)c2nc(Nc3cccc(C)c3)c3ccccc3n2)c1`, the activity change, negative = inhibition was -89.5% (active). `CCS(=O)(=O)N1CCC2(CC1)Nc1ccc(C)c(C)c1-n1cccc12` showed an activity change, negative = inhibition of 28%. In the case of `CCC(NC(=O)CCn1c(C)cc2ccccc21)c1cccnc1` (centres undefined), the activity change, negative = inhibition is reported as 0.306%. Work on `COc1ccc2c3c(n(C)c2c1)[C@H](CO)N(Cc1ccccc1Cl)CC31CN(C(=O)CN(C)C)C1` yielded an activity change, negative = inhibition of -29.5%.
